We go through 40 compounds from PubChem BioAssay (Tox21).

Inconclusive results are not listed. Entries that show only a call come without a potency. Unmarked numbers belong to inactive results. Calls of active or inactive are those of the source. The call rests on the fitted dose curve; in most records, active means well fitted cell-killing curve with a large enough effect in the repeat runs; inconclusive means weak or mixed curves, or effect the other way; inactive means flat fitted curve, though single readings scatter.

This test can be described thus: Human pregnane X receptor (PXR) small molecule agonists, qHTS cell viability counter screen (AID 1346977). Further: nearly all actives have a fitted effect of over 50% in size. The conditions noted are these: PXR-Luc HepG2 viability, CellTiter-Fluor, 24 h; series mostly up to 92.4 µM. The text has this: U.S. Tox21 Program National Center for Advancing Translational Sciences [NCATS] NIH Chemical Genomics Center [NCGC] U.S. Environmental Protection Agency [EPA] National Institutes of Environmental Health Sciences [NIEHS] National Toxicology Program [NTP] U.S. Food and Drug Administration [FDA] Tox21 Assay Overview: The human pregnane X receptor (hPXR) regulates the expression of several drug metabolizing enzymes and induction of these proteins is a major mechanism for developing drug resistance in cancer. One such key enzyme catalyzing the drug metabolism is cytochrome P450 3A4 (CYP3A4). Changes in CYP3A4 expression affect drug metabolism, thereby reducing the therapeutic efficacy and altering toxicological response to a drug and which finally causes adverse drug interaction. To screen Tox21 libraries for compounds that activate hPXR-mediated CYP3A4 gene expression, PXR-Luc HepG2 cells were used. Also cytotoxicity of the compounds was tested in parallel by measuring the cell viability using CellTiter-Fluor assay system in the same wells.
Tox21 Assay Protocol Summary: PXR-Luc HepG2 cells were dispensed at 2,000 per well in 5uL of assay medium containing 5% charcoal-stripped FBS into white solid bottom 1536-well plates (Corning Life Sciences, Corning, NY) using a Multidrop Combi (Thermo Scientific, Waltham, MA) dispenser. The assay plates were incubated at 37 C and 5% CO2 for 5hr, and then 23nL of compounds dissolved in DMSO and positive control were transferred using a Pintool station (Wako, San Diego, CA). The assay plates were incubated at 37C and 5% CO2 for 24hr. For cytotoxicity read, after 23hr incubation at 37C, 1uL CellTiter-Fluor reagent (Promega Corporation, Madison, WI) was added to each well of the assay plates using Flying Reagent Dispenser (FRD, Aurora Discovery, San Diego, CA). After 1hr incubation at 37C and 5% CO2, the fluorescence signal was quantified using a ViewLux plate reader (PerkinElmer, Shelton, CT).
(In general: Quantitative high-throughput screening tests each substance at several concentrations.)
For `CC(=O)/C=C/c1ccco1`, the Potency entry is “inactive”. In the case of `CCCCCCCCCCCCC1CO1` (stereo not given), the Potency result is “inactive”.

On to `FC(F)(F)/C(=N\OCC1OCCO1)c1ccc(Cl)cc1`, for which the Potency result was “inactive”. Same read-out and setting: the same measure for `CCN(Cc1cccc(S(=O)(=O)O)c1)c1ccccc1`: “inactive”.

`C1=C\CC/C=C\CC/1`: the Potency entry was “inactive”.

On to `O=P(O)(O)OCC(O)CO` (stereo not given), for which the Potency result is “inactive”. Same read-out and setting: the same measure for `CCC(O)C(C)(C)C` (stereo not given): “inactive”; for `CCCCC/C=C/CC(=O)OC`: “inactive”. On the same count and under the same terms, the same measure for `CC(=O)OCC(=O)[C@@]1(O)[C@H](OC(C)=O)C[C@H]2[C@@H]3CCC4=CC(=O)C=C[C@]4(C)[C@@]3(F)[C@@H](O)C[C@@]21C`: “inactive”. Still for that read-out and setting: the same measure for `CC(=O)OC(C)c1ccccc1` (stereo not given): “inactive”; for `C[N+](C)(C)CC(O)CCl` (stereo not given): “inactive”.

For the compound `CCCCC(CC)COC(=O)c1ccccc1` (stereo not given), the Potency result was “inactive”. As for `CC(=O)Nc1ncc([N+](=O)[O-])s1`, the Potency result is “inactive”. Same read-out and setting: the same measure for `NS(=O)(=O)c1ccc(Cl)c(S(N)(=O)=O)c1`: “inactive”.

For `CCCCC(=O)N(C)C`, the Potency entry is “inactive”. On to `C=C[C@@H](C)CCC=C(C)C`, for which the Potency entry was “inactive”. In the case of `CN[C@@H]1[C@H](O)[C@H](NC)[C@H]2O[C@@]3(O)C(=O)C[C@@H](C)O[C@H]3O[C@@H]2[C@H]1O`, the Potency entry was “inactive”. Still for that read-out and setting: the same measure for `c1ccccc1`: “inactive”. Turning to `CC(C)(CO)[C@@H](O)C(=O)NCCCO`, the Potency result was “inactive”. `CCCOCCOCCOCCO`: the Potency entry was “inactive”. Still for that read-out and setting: the entry for `O=S1(=O)CCCC1` is “inactive”. As to `O=c1[nH]c(=O)c2[nH]c(=O)[nH]c2[nH]1`, the activity change, negative = cytotoxicity was -1.5% [at 8.39 µM]. Take `CCCCCN(CCCOC)C(=O)C(CCC(=O)O)NC(=O)c1ccc(Cl)c(Cl)c1` (stereo not given): the Potency result was “inactive”.

Consider `O=C(Nc1cccc(C2=NCCN2)c1)Nc1cccc(C2=NCCN2)c1`, for which the activity change, negative = cytotoxicity was 1.2% [at 19 µM].

For the compound `CC(=O)OC(C)(C)Cc1ccccc1`, the Potency result is “inactive”.

On to `C[CH2][Ge]([Cl])([CH2]C)[CH2]C`, for which the Potency entry was “inactive”. In the case of `CCCCCCCCCCCCCCCCCCN(C)C`, the Potency entry was “inactive”. With `C=CCOc1c(Br)cc(C(C)(C)c2cc(Br)c(OCC=C)c(Br)c2)cc1Br`, the Potency result was “inactive”. Turning to `COCCOCCOCCOC`, the Potency entry is “inactive”. On to `O=C(O)c1c(Cl)ccc(Cl)c1Cl`, for which the Potency result was “inactive”.

`Cc1cc(O)c2c(c1)C(=O)c1cccc(O)c1C2=O`: the Potency entry was “inactive”. Consider `CCCCCC1Nc2cc(C(F)(F)F)c(S(N)(=O)=O)cc2S(=O)(=O)N1` (stereo not given), for which the Potency result was “inactive”. As to `Cc1ccccc1C`, the Potency result was “inactive”. For `CCOC(=O)C(C)(C)C`, the Potency result is “inactive”. Regarding `O=C1NC2NC(=O)NC2N1` (stereo not given), the Potency entry is “inactive”. In the case of `Cc1cccc(Nc2ccncc2S(=O)(=O)NC(=O)NC(C)C)c1`, the Potency result is “inactive”.

For the compound `C[C@H](CCC(=O)O)[C@H]1CC[C@H]2[C@@H]3[C@H](O)C[C@@H]4C[C@H](O)CC[C@]4(C)[C@H]3C[C@H](O)[C@]12C`, the Potency entry was “inactive”.

Take `CC(C)c1ccccc1O`: the Potency entry is “inactive”.

For `CCCCCCCC/C=C\CCCCCCCC(=O)OC[C@@H](O)[C@H]1OC[C@H](O)[C@H]1O`, the Potency entry was “inactive”.

For the compound `SCCSCCS`, the Potency entry was “inactive”.
